Measured values taken from PubChem BioAssay (Tox21).
Results filed as inconclusive are left out. Entries that show only a call come without a potency. Calls of active or inactive are those of the source. Unless noted, calls come from the whole dose curve; as a rule, active = well fitted curve in the direction sought with a large enough effect in the repeat runs; inconclusive = weak or mixed curves; inactive = no such curve, though single readings can be large; an effect the other way counts as inactive or inconclusive.

Key:
[1] = qHTS assay to identify small molecule agonists of the RXR signaling pathway - cell viability counter screen (AID 1159529);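 note: HEK 293T cells carrying an RXR-alpha UAS beta-lactamase reporter; series mostly up to about 77 µM; nearly all actives have a fitted effect of over 50% in size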
How it was run: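 Tox21 10K compounds were tested for cytotoxicity against GeneBLAzer RXR-alpha HEK 293T cells grown in 2% charcoal-stripped FBS. Exposure lasted 16 hr at 37 C, 5% CO2; viability read by CellTiter-Glo luminescence.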

[2] = qHTS assay to identify small molecule antagonists of the retinoid acid receptor (RAR) signaling pathway - cell viability counter screen (AID 1159551); note: nearly all actives have a fitted effect of over 35% in size
How it was run: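 C3RL4 RARE-luciferase line; cpds + retinol 1 uM final, 6 h, 37 C/5% CO2; CellTiter-Glo ATP luminescence, 30 min RT.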

[3] = qHTS assay to identify small molecule antagonists of the retinoic acid receptor (RAR) signaling pathway (AID 1159552; note: nearly all actives have a fitted effect of over 50% in size)
How it was run: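 Overnight-plated C3RL4 reporter cells get compound, then retinol to 1 uM final; plates sit 6 hr at 37 C, 5% CO2. A luciferase reagent is added and light output recorded after 30 min at room temperature.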

[4] = qHTS assay to identify small molecule agonists of the retinoic acid receptor (RAR) signaling pathway (AID 1159553); note: potency is the fitted concentration of half-maximal effect
How it was run: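 RARE-luc C3RL4 cells; overnight attachment 37 C/5% CO2; compound (DMSO) 6 hr; luciferase reagent, 30 min RT; luminescence read-out.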

[5] = qHTS assay to identify small molecule antagonists of the estrogen related receptor (ERR) signaling pathway - cell viability counter screen (AID 1224818); note: potency is the fitted concentration of half-maximal effect
How it was run: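 Fluorescence from CellTiter-Fluor, read 30 min after reagent addition at 37 C, measured viability of ERR cells exposed to compounds for 17.5 h. Cells had settled 6 h before dosing.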

[6] = qHTS assay to identify small molecule antagonists of the estrogen related receptor (ERR) signaling pathway (AID 1224819;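 note: luminescence from an ERR-driven luciferase reporter measured with One-Glo reagent; series mostly up to about 46 µM; nearly all actives have a fitted effect of over 50% in size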)
How it was run: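 Luminescence readout (One-Glo, 30 min, RT) of ERR cell line after 18 h compound exposure at 37 C; cells seeded 2,000/well, pre-incubated 6 h, compounds pinned from DMSO stocks.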

[7] = qHTS assay to identify small molecule agonists of the estrogen related receptor (ERR) signaling pathway (AID 1224820); note: potency is the fitted concentration of half-maximal effect
How it was run: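 Luminescence readout (One-Glo, 30 min RT) from NTP-supplied ERR cell line exposed to compounds for 18 h at 37 C. Cells seeded 2,000 per well and pre-incubated 6 h before pin-tool compound transfer.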

[8] = system: estrogen-related receptor alpha (ERRalpha) with PGC-1alpha coactivator, human; assay: qHTS assay to identify small molecule antagonists of the estrogen related receptor signaling pathway with the pleiotropic PPARgamma coactivator (PGC) (AID 1224821; calls by dose curve;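 note: series mostly up to about 46 µM; lower luminescence signal means antagonism of PGC/ERR signalling; nearly all actives have a fitted effect of over 50% in size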)
How it was run: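 PGC/ERR reporter cells; 6 h pre-incubation 37 C/5% CO2; pin-tool compound in DMSO, 18 h 37 C; One-Glo added, 30 min RT; luminescence read. qHTS antagonist mode.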

[9] = qHTS assay to identify small molecule agonists of the estrogen related receptor signaling pathway with the pleiotropic PPARgamma coactivator (PGC) (AID 1224823); note: potency is the fitted concentration of half-maximal effect
How it was run: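 Luminescence readout (One-Glo, 30 min RT) from PGC/ERR cell line treated 18 h at 37 C with pin-tool-delivered DMSO compound solutions; cells plated 6 h before dosing. Quantitative HTS format.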

[10] = qHTS assay to identify small molecule antagonists of the estrogen related receptor signaling pathway with the pleiotropic PPARgamma coactivator (PGC) cell viability counter screen (AID 1224822; note: series mostly up to about 46 µM)
How it was run: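 Fluorescence read-out of CellTiter-Fluor after 30 min at 37 C; PGC/ERR cells, 2,000 per well, had been exposed to DMSO-dissolved compounds for 17.5 h following a 6 h pre-incubation.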

O=c1[nH]c2cc(Cl)ccc2n1C1CCNCC1
Potency [1]: inactive
Potency [2]: inactive
Potency [3]: inactive
Potency [4]: inactive

S=C=Nc1ccccc1
Potency [1]: inactive
Potency [2]: inactive
Potency [3]: inactive
Potency [4]: 70.8 µM (active)

NC(=O)C(Cl)Cl
Potency [1]: inactive
Potency [2]: inactive
Potency [3]: inactive
Potency [4]: inactive

COc1c2c(cc3c1OCO3)CCN(C)C2
Potency [1]: inactive
Potency [2]: inactive
Potency [4]: inactive

Nc1ccc(N=Nc2ccccc2)cc1
Potency [1]: inactive
Potency [2]: inactive
Potency [3]: inactive
Potency [4]: 0.386 µM (active)
Potency [5]: 31.8 µM (active)
Potency [6]: inactive
Potency [7]: 10.1 µM (active)
Potency [8]: inactive
Potency [9]: 14.2 µM (active)

[O]=[Cr][O][Cr]=[O]
Potency [1]: inactive
Potency [2]: inactive
Potency [3]: inactive
Potency [4]: inactive

O=S(=O)(O)F
Potency [1]: inactive
Potency [2]: inactive
Potency [3]: inactive
Potency [4]: inactive

O=[N+]([O-])C(Br)Br
Potency [1]: inactive
Potency [2]: inactive
Potency [3]: inactive
Potency [4]: inactive

COP(=S)(OC)Oc1nc(Cl)c(Cl)cc1Cl
Potency [1]: inactive
Potency [2]: inactive
Potency [3]: inactive
Potency [4]: inactive

ClCBr
Potency [1]: inactive
Potency [2]: inactive
Potency [3]: inactive
Potency [4]: inactive

Nc1c(Cl)c(Cl)c(Cl)c(Cl)c1Cl
Potency [1]: inactive
Potency [2]: inactive
Potency [3]: inactive
Potency [4]: inactive
Potency [5]: inactive
Potency [10]: inactive

COc1ccc(Cc2nccc3cc(OC)c(OC)cc23)cc1OC
Potency [1]: inactive
Potency [2]: inactive
Potency [3]: inactive
Potency [4]: inactive
Potency [5]: inactive
Potency [10]: inactive

Oc1cc(Cl)cc(Cl)c1
Potency [1]: inactive
Potency [2]: inactive
Potency [3]: inactive
Potency [4]: inactive

COP(=O)(OC)O/C(=C\Cl)c1cc(Cl)c(Cl)cc1Cl
Potency [1]: inactive
Potency [2]: inactive
Potency [4]: inactive

O=P(Cl)(Cl)Cl
Potency [1]: inactive
Potency [2]: inactive
Potency [3]: inactive
Potency [4]: inactive

ClC(Cl)C(Cl)(Cl)Cl
Potency [1]: inactive
Potency [2]: inactive
Potency [3]: inactive
Potency [4]: inactive
